Assay outcomes deposited in PubChem by National Center for Advancing Translational Sciences (NCATS).
Rows were chosen to be rich in hits. Some 12% of all compounds tested hit in one or more screens of this group.
AmpC inh detg: blocks E. coli AmpC beta-lactamase in detergent assay; AmpC hydrolysis of nitrocefin, absorbance 480 nm, 0.01% Triton; Potency, µM (top dose mostly 114 µM), actives largely listed as inhibitors; hit rate 0.041% among 370,000; AID 485294; further: nearly all actives have a fitted effect of over 25% in size
Target sequence (P00811 whole entry, looked up): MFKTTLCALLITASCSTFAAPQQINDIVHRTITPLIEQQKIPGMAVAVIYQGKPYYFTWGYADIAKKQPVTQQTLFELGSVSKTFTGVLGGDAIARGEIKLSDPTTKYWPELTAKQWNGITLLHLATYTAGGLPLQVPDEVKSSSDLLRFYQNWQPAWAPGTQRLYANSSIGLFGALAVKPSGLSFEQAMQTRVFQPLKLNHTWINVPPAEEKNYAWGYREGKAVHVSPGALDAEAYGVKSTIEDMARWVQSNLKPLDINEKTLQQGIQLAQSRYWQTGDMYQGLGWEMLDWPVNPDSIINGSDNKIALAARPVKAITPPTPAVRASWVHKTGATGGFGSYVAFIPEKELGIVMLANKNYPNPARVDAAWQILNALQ
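AmpC (5.3 nM in the dispensed reagent) in 20 mM phosphate pH 7.0 with 0.01% (detergent screen) or 0.0001% Triton X-100 was preincubated with compounds for 15 min at room temperature. Nitrocefin was then added from an 800 uM solution, and hydrolysis was followed at 480 nm.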
Pf growth 48h: P. falciparum growth inhibition at 48 hours (one generation); P. falciparum luciferase growth in erythrocytes, 48 h; Potency, µM (series often up to 28.7 µM), usual class: inhibitors; hit rate 5.9% among 310,000; AID 504832
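Luciferase-expressing P. falciparum in infected erythrocytes (2% hematocrit, 0.1% parasitemia final) in RPMI 1640/0.5% Albumax were exposed to compound for 48 hours at 37 C, 5% CO2; growth read as luminescence.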
AmpC no deterg: AmpC beta-lactamase inhibition without detergent | P00811 | AmpC nitrocefin hydrolysis, absorbance 480 nm, 0.0001% Triton | Potency, µM (series often up to 57.1 µM), most hits filed as inhibitors | hit rate 0.52% among 330,000; further: nearly all actives have a fitted effect of over 20% in size
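AmpC (5.3 nM in the dispensed reagent) in 20 mM phosphate pH 7.0 with 0.01% (detergent screen) or 0.0001% Triton X-100 was preincubated with compounds for 15 min at room temperature. Nitrocefin was then added from an 800 uM solution, and hydrolysis was followed at 480 nm.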
SARS PLpro yeast: SARS-CoV PLP inhibition in yeast | hit rate 0.19% among 330,000 | S. cerevisiae expressing SARS-CoV PLpro, growth rescue | Potency, µM (top dose mostly 32.9 µM), most hits filed as activators; calls by dose curve; further: nearly all actives have a fitted effect of over 55% in size
Pf growth 96h: P. falciparum growth inhibition at 96 hours; P. falciparum luciferase reporter growth, 96 h; Potency, µM (titrated, usually from 28.7 µM), hits mostly inhibitors; hit rate 6.9% among 320,000
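Readout is luminescence from an integrated firefly luciferase in P. falciparum. Red cells, 2% hematocrit and 0.05% parasitemia final, were cultured with compound through two parasite generations (96 hours) at 37 C, 5% CO2.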
Sm TGR inh: S. mansoni TGR enzyme inhibition. purified TGR, DTNB reduction, TNB absorbance 405 nm. Potency, µM (titrated, usually from 114 µM), hits mostly inhibitors. hit rate 3% among 360,000; further: nearly all actives have a fitted effect of over 60% in size
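TGR 20 nM + NADPH 100 uM (dispensed conc.), cpd preinc 15 min RT; start with NADPH (500 uM addition) then DTNB (15 mM addition). Kinetic TNB absorbance, 405 nm filter. Four-parameter Hill fit across titration.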
Hits are given with their value; i = inactive; ? = inconclusive; nt = not tested or not shown; [ ] = another dose, or the depositor's remark. Unless noted, the call rests on the fitted dose curve; in most records, active means well fitted curve in the direction sought with a large enough effect; inconclusive means small, poorly fitted or top-dose-only effect, or another doubt; inactive means no such curve, though single readings can be large; an effect the other way counts as inactive or inconclusive.

SMILES	AmpC inh detg	Pf growth 48h	AmpC no deterg	SARS PLpro yeast	Pf growth 96h	Sm TGR inh
CC(C)n1ncc2c(C(=O)NCc3cccnc3)cc(C3CC3)nc21	?	?	i	i	?	i
O=C(NCc1nc2ccccc2[nH]1)C1=C[C@@H](c2csc3ccccc23)C[C@@H](OCCCCO)O1	i	2.62µM	i	i	2.08µM	i
CC(=O)C1=C(c2ccccc2)NC(=S)NC1c1cc(Cl)c(OC(C)C)c(Cl)c1 (stereo unspecified)	i	?	?	i	i	i
CCc1ccccc1NC(=O)CN(C)C(=O)c1cc(C2CC2)nc2c1cnn2C(C)C	i	11.7µM	i	i	?	i
Cc1ccccc1CNC(=O)CCCn1c(=O)c2cccn2c2cccnc21	i	nt	nt	nt	nt	i
Cn1c(C(=O)N2CCC(C(=O)N3CCOCC3)CC2)cc2sccc21	?	i	i	i	12µM	i
CCCC(=O)Nc1ncnc2c1ncn2C1OC2COP(=O)(O)OC2C1OC(=O)CCC (stereo unspecified)	nt	i	nt	nt	i	nt
O=C(O)CCc1ccc(-c2cccs2)n1NC(=O)c1ccc(Cl)cc1	i	i	i	i	i	50µM
CCOC(=O)C1(Cc2cccc(OC)c2)CCN(Cc2cccnc2)CC1	i	i	i	i	i	i
Cn1c(C(=O)N2CCN(Cc3ccc4c(c3)OCO4)CC2)cc2sccc21	?	?	i	i	10µM	i
CCCCn1c(N)c(N(CC(C)C)C(=O)c2cc(-c3ccco3)nc3ccccc23)c(=O)[nH]c1=O	i	?	i	?	i	22.4µM
COc1ccccc1C(=O)Nc1ccc2[nH]ncc2c1	i	i	i	i	7.4µM	i
CCOc1ccc(NC(=O)Cc2c(O)c3ccccc3[nH]c2=O)cc1	i	2.9µM	i	i	i	?
Cc1ccc(Cn2c(C)c3cnn(CC(=O)N4CCN(c5cc(C)ccc5C)CC4)c(=O)c3c2C)cc1	i	nt	nt	nt	nt	i
Cc1ccccc1-n1cc(C(=O)c2cc(Cl)ccc2O)cc(C#N)c1=O	?	5.2µM	i	i	2.6µM	i
COc1ccccc1CNC(=O)COc1ccc(S(=O)(=O)N2CCOCC2)cc1	i	?	i	i	?	i
CC(C)(C)C1CCC(C(=O)OCC(=O)N2CCN(C(=O)c3ccco3)CC2)CC1 (stereo unspecified)	i	i	i	i	i	i
COc1ccc(C(=O)OCC(=O)N2CCOCC2)cc1S(=O)(=O)N1CCOCC1	i	i	i	i	?	i
Cc1ccc(C)c(N(C(=O)Cn2nnc(-c3cccs3)n2)C(C(=O)NC2CCCC2)c2ccncc2)c1 (stereo unspecified)	?	4.65µM	i	i	?	i
Cc1ccccc1S(=O)Cc1ccc(C(=O)NC2CC2)o1 (stereo unspecified)	i	i	i	i	i	?
CC(C)(C)c1ccc(C(CC(=O)O)NC(=O)c2ccccc2F)cc1 (stereo unspecified)	?	i	i	i	i	i
CC(=O)c1cc2c(cc1NC(=O)CCCC(=O)O)OCO2	i	i	i	i	i	i
CCC1=NN(C(=O)c2ccc(C)cc2)C(O)(c2ccc(Br)cc2)C1 (stereo unspecified)	i	i	i	i	13µM	i
Cc1ccc(CNC(=O)C2CC3Cn4c(nc5cc(Cl)c(Cl)cc54)C3N2C)o1 (stereo unspecified)	i	i	i	i	i	45µM
COc1ccc(C(C)=O)cc1COC(=O)c1ccc(C)c(S(=O)(=O)N2CCOCC2)c1	i	9.28µM	i	i	9.28µM	3.55µM
O=C(CCS(=O)NCc1ccccc1)NCc1ccccc1 (stereo unspecified)	?	i	i	i	i	31.6µM
Cc1c(CC(=O)O)c(=O)oc2c(C)c(OCc3ccc(F)cc3F)ccc12	i	i[0.00184 µM]	i	i	i	i
NC(N)=Nc1nc(-c2ccccc2)c2ccccc2n1	i	12µM	i	i	i	i
c1ccc2c(c1)CCc1c-2nc2ccccc2c1N1CCOCC1	i	15µM	i	i	?	i
